SMILES strings stand for the structures. Where “and” joins values, the source holds several entries; their conditions need not be identical. Equal entries are not always repeated. Inconclusive results are not listed. Some structures have more than one record in an assay (separate samples or runs), and their calls can disagree. Calls of active or inactive are those of the source. Unless noted, the call rests on the fitted dose curve; in most records, active means well fitted curve in the direction sought with a large enough effect in the repeat runs; inconclusive means weak or mixed curves; inactive means no such curve, though single readings can be large; an effect the other way counts as inactive or inconclusive.

A short description of experiment [1]: qHTS assay to identify small molecule agonists of the vitamin D receptor (VDR) signaling pathway - cell viability counter screen (AID 743224). Further: nearly all actives have a fitted effect of over 50% in size. Further: potency means the concentration at half of the fitted maximal effect. Put shortly:
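Plated VDR-bla cells (4 h, 37C) received compound, incubated 16 h, then LiveBLAzer substrate 2 h RT; CellTiter-Glo added afterwards, luminescence read at 30 min.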

Experiment [2] is described as follows: qHTS assay to identify small molecule antagonists of the vitamin D receptor (VDR) signaling pathway - cell viability counter screen (AID 743225). Further: nearly all actives have a fitted effect of over 50% in size. Further: potency means the concentration at half of the fitted maximal effect. Put shortly: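 Same-well multiplex: following 16 h treatment of HEK 293T cells carrying a UAS-driven beta-lactamase reporter with compound and agonist (3 nM final), and a 2 h FRET substrate step, CellTiter-Glo was added and luminescence read after 30 min.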

Experiment [3] is described as follows: qHTS assay to identify small molecule agonists of the endoplasmic reticulum stress response signaling pathway - cell viability counter screen (AID 1159517; calls by dose curve; further: nearly all actives have a fitted effect of over 50% in size; further: potency means the concentration at half of the fitted maximal effect). Put shortly:
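Counter-screen wells were identical to the reporter wells. Cells were plated at 1,500 per well and dosed for 5 hr, then read for luminescence 30 min after CellTiter-Glo addition.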

A short description of experiment [4]: qHTS assay to identify small molecule antagonists of the retinoid-related orphan receptor gamma (ROR-gamma) signaling pathway - cell viability counter screen (AID 1159520). Further: nearly all actives have a fitted effect of over 50% in size. Further: potency means the concentration at half of the fitted maximal effect. Put shortly: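 Tet-on ROR gamma CHO cells were given compounds for 2 hr, then doxycycline hyclate at 1 uM final, and incubated 16 hr at 37 C. Viability was measured as ATP content by CellTiter-Glo luminescence.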

Experiment [5] concerns the target Nuclear receptor ROR-gamma (Homo sapiens) (UniProt P51449). The experiment in a line: qHTS assay to identify small molecule antagonists of the retinoid-related orphan receptor gamma (ROR-gamma) signaling pathway (AID 1159521; further: nearly all actives have a fitted effect of over 50% in size; further: potency means the concentration at half of the fitted maximal effect). In short, it runs like this:
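Inducible-expression reporter assay: doxycycline (1 uM final) switched on RORγ in CHO cells bearing a ROR response element-luciferase construct, with test compounds present from 2 h beforehand. Decreased luminescence after 16 h defined antagonist activity.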

A short description of experiment [6]: qHTS assay to identify small molecule agonists of the AP-1 signaling pathway - cell viability counter screen (AID 1159525; calls by dose curve; further: nearly all actives have a fitted effect of over 55% in size; further: potency means the concentration at half of the fitted maximal effect). Put shortly:
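AP-1-bla ME-180 cells in Opti-MEM with 0.5% dialyzed FBS, compound exposure 5 h at 37 C in 15-point titration. Viability read in the same wells as ATP content by CellTiter-Glo luminescence, normalised to tetra-n-octylammonium bromide and DMSO controls.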

A short description of experiment [7]: qHTS assay to identify small molecule agonists of the RXR signaling pathway - cell viability counter screen (AID 1159529). Further: nearly all actives have a fitted effect of over 50% in size. Further: potency means the concentration at half of the fitted maximal effect. In short, it runs like this: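 Counter screen: CellTiter-Glo luminescence. Cells: RXR-alpha-UAS-bla HEK 293T. Medium: 2% charcoal-stripped FBS. Treatment: 16 h, 37 C. Reagent incubation: 30 min, RT.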
Experiment [8] is described as follows: qHTS assay to identify small molecule agonists of the AP-1 signaling pathway (AID 1159526; calls by dose curve).
Experiment [9] deals with Retinoic acid receptor RXR-alpha (Homo sapiens) (UniProt P19793). The experiment in a line: qHTS assay to identify small molecule agonists of the RXR signaling pathway (AID 1159527; calls by dose curve; further: nearly all actives have a fitted effect of over 35% in size). Put shortly: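 Compounds in DMSO were added to RXR-alpha-UAS-bla HEK 293T cells kept in 2% charcoal-stripped serum, and incubated 16 hr at 37 C with 5% CO2. Reporter signal came from a 2 hr B/G FRET substrate step.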
Chain of Retinoic acid receptor RXR-alpha (Homo sapiens) (P19793 whole entry, looked up): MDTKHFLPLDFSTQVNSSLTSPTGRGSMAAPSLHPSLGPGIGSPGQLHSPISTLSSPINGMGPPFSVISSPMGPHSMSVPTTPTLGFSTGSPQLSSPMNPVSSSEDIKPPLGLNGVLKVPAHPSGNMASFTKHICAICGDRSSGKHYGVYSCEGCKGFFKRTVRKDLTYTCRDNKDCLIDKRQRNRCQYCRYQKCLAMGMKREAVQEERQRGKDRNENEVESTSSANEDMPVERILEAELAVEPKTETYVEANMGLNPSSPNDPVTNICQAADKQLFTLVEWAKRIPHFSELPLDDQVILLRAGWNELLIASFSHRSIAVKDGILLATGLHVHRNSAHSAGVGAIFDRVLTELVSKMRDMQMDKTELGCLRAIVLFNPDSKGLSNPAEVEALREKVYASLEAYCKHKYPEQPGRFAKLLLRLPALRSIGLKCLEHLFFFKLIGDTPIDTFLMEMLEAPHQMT

Experiment [10] in a line: qHTS assay to identify small molecule antagonists of the retinoid acid receptor (RAR) signaling pathway - cell viability counter screen (AID 1159551). Further: nearly all actives have a fitted effect of over 35% in size. Further: potency means the concentration at half of the fitted maximal effect. Put shortly:
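Retinol-stimulated (1 uM final) C3RL4 cells, compound 6 h, 37 C; readout CellTiter-Glo luminescence (ATP) after 30 min RT incubation.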

The nature of experiment [11]: qHTS assay to identify small molecule antagonists of the retinoic acid receptor (RAR) signaling pathway (AID 1159552; further: nearly all actives have a fitted effect of over 50% in size; further: potency means the concentration at half of the fitted maximal effect). In short, it runs like this:
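Antagonism of retinol-induced RARE reporter activity was measured in C3RL4 cells. Exposure to compounds and 1 uM final retinol lasted 6 hr at 37 C, with luminescence as endpoint.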

Experiment [12] in a line: qHTS assay to identify small molecule agonists of the retinoic acid receptor (RAR) signaling pathway (AID 1159553). Further: potency means the concentration at half of the fitted maximal effect. Put shortly:
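Reporter readout comes from luciferase under RARE control in C3RL4 cells; compound exposure lasts 6 hr at 37 C in 5% CO2, and luminescence is recorded following a 30 min room-temperature incubation with reagent.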

Experiment [13] is described as follows: qHTS assay to identify small molecule antagonists of the estrogen related receptor (ERR) signaling pathway from Tox21 library - cell viability counter screen (AID 1224834). Further: nearly all actives have a fitted effect of over 30% in size. Further: potency means the concentration at half of the fitted maximal effect. In short, it runs like this:
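After 17.5 h of compound exposure at 37 C, ERR cells are incubated with CellTiter-Fluor for 30 min and fluorescence intensity serves as the viability measure.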

Consider `CCCCCCOc1cc(C)c(O)c(C)c1C`, for which the Potency is 39.4 µM (active) in [1]; 35.1 µM (active) in experiment [2]; 55.6 µM (active) in experiment [3]; 61.9 µM (active) in experiment [4]; 49.2 µM (active) in [5]; 44.2 µM (active) in experiment [6]. Moreover, the Potency in experiment [7] was 35.1 µM (active).

Regarding `COC(=O)[C@]1(C)CCC[C@@]2(C)[C@H]1CC=C1C=C(C(C)C)CC[C@@H]12`, the Potency result in experiment [1], in experiment [4], in experiment [5], in experiment [8], in experiment [9] and in [7] was “inactive” in each case. The Potency result in [10], in experiment [11], in [12] and in [13] was “inactive” in each case. In experiment [3], the Potency is 49 µM (active).

For the molecule `CC1CCCNC1` (centres undefined), in experiment [1], the Potency was 47.9 µM (active). In addition, the Potency result in [2], in experiment [3], in experiment [4], in [5], in experiment [6] and in experiment [10] was “inactive” in each case. The Potency entry in experiment [13] is “inactive”.

On to `CN1[C@@H]2CC[C@H]1CC(OC(=O)C(CO)c1ccccc1)C2` (some centres undefined), for which the Potency entry in experiment [3], in experiment [4], in experiment [6], in experiment [8], in experiment [9] and in experiment [10] was “inactive” throughout. For the same molecule, the Potency entry in experiment [13] is “inactive”. Also, the Potency in [7] is 48.9 µM (active).

As to `CCCCCCCOC(=O)c1ccc(O)cc1`, the Potency in experiment [2] is 38.9 µM (active); in [3], 54.9 µM (active); in [6] it was 49 µM (active); in [7], 55 µM (active); in [12] it was 34.4 µM (active). Moreover, the Potency result in experiment [4], in experiment [5], in [9], in experiment [10] and in experiment [11] was “inactive” throughout.

With `C=C(c1ccc(C(=O)O)cc1)c1cc2c(cc1C)C(C)(C)CCC2(C)C`, the Potency in experiment [1] is 21.9 µM (active) and inactive; in experiment [2], 21.3 µM (active); in [3], 24.5 µM (active) and 19 µM (active); in [4], 30.6 µM (active); in [5], 24.3 µM (active) and 23.7 µM (active); in experiment [6] it was 30.9 µM (active). Further, the Potency in experiment [7] is 49 µM (active) and 23.9 µM (active); in experiment [10], 61.1 µM (active); in [13], 54.5 µM (active).

In the case of `c1ccc(Sc2ccccc2)cc1`, the Potency in experiment [1] is 49 µM (active); in experiment [3], 43.6 µM (active). In addition, the Potency result in experiment [4], in experiment [5], in [6], in experiment [10], in [11] and in experiment [13] was “inactive” in each case.

As to `O=C1c2c(O)ccc([N+](=O)[O-])c2C(=O)c2c([N+](=O)[O-])ccc(O)c21`, the Potency in experiment [1] is 10.9 µM (active); in [3], 24.3 µM (active); in experiment [4], 27.1 µM (active); in [5], 24.1 µM (active); in experiment [6], 24.3 µM (active); in experiment [7], 17.2 µM (active). Also, the Potency is 48.1 µM (active) in experiment [10], 27.1 µM (active) in [11] and 27.1 µM (active) in experiment [13].

In the case of `CCc1cccc(C)c1`, the Potency entry in [1], in experiment [2], in [3], in experiment [4], in experiment [5] and in [6] was “inactive” each time. Further, the Potency result in experiment [9], in [7] and in experiment [10] was “inactive” in each case.

With `O=C1C=CC(=O)N1c1ccccc1`, the Potency in experiment [1] is 11 µM (active); in experiment [2] it was 15.5 µM (active); in [3], 34.7 µM (active); in experiment [4], 15.4 µM (active); in [5], 7.7 µM (active); in experiment [6], 24.5 µM (active). Also, the Potency is 15.5 µM (active) in experiment [7], 30.6 µM (active) in experiment [10], 6.11 µM (active) in experiment [11] and 43.3 µM (active) in [13]. For the same molecule, the Potency result in [9] was “inactive”.

`CCN=c1cc2oc3cc(NCC)c(C)cc3c(-c3ccccc3C(=O)OCC)c-2cc1C`: the Potency was 27.4 µM (active) and 24.5 µM (active) in experiment [1]; 48.8 µM (active) and 24.5 µM (active) in [2]; 24.5 µM (active) and 38.9 µM (active) in experiment [3]; 27.2 µM (active) and 24.3 µM (active) in experiment [4]; 3.84 µM (active) and 6.86 µM (active) in experiment [5]; 38.8 µM (active) and 49 µM (active) in experiment [7]. Also, the Potency was 60.9 µM (active) and 48.6 µM (active) in [10]; 24.2 µM (active) and 24.3 µM (active) in experiment [11]; 272 nM (active) and 243 nM (active) in [13].

For the origin of these results see PubChem BioAssay (Tox21).
